According to PubChem BioAssay AID1159580 (chemical genetic matrix, 2015):
In all, about 5,500 compounds went through this assay and about 2,000 (36%) were called active. Another 18% or so got no clear call; they are omitted. No stated cut-off is given here; in the data, active means normalized growth mostly below about 0.91 (no sharp cut-off); inconclusive means no clear call, values can overlap the other calls; inactive means mostly above about 0.92. The list shows a part of the results.

Assay: chemical genetic growth profiling, strain panel (AID 1159580);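 further: tested at 20 µM; growth read once vehicle control cultures reached saturation at 30 °C; 1 = growth at the plate median or of vehicle wells; lower values mean less growth of the strain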
Conditions: growth OD
[1] = S. cerevisiae deletion strains, locus YDR150W, strain NUM1, hits give low values
[2] = S. cerevisiae deletion strains, locus YPL055C, strain LGE1, hits give low values
[3] = S. cerevisiae deletion strains, locus YPL241C, strain CIN2, hits give low values
[4] = S. cerevisiae deletion strains, locus YDL101C, strain DUN1, hits give low values
[5] = S. cerevisiae deletion strains, locus YHR030C, strain SLT2, hits give low values

Measured: normalized growth

O=c1cc(-c2ccccc2)[nH]c2nc(Cl)ccc12
inactive: S. cerevisiae deletion strains, locus YAL040C, strain CLN3, hits give low values 0.964 | S. cerevisiae deletion strains, locus YCL061C, strain MRC1 (second series), hits give low values 1 | [1] 1.01 | S. cerevisiae deletion strains, locus YDR363W, strain ESC2, hits give low values 0.979 | S. cerevisiae deletion strains, locus YER002W, strain NOP16, hits give low values 1.03 | S. cerevisiae deletion strains, locus YNL128W, strain TEP1, hits give low values 0.962 | S. cerevisiae deletion strains, locus YNL175C, strain NOP13, hits give low values 0.989 | S. cerevisiae deletion strains, locus YNL197C, strain WHI3, hits give low values 1.01 | S. cerevisiae deletion strains, locus YNL224C, strain SQS1, hits give low values 0.977 | S. cerevisiae deletion strains, locus YOR083W, strain WHI5 (second series), hits give low values 0.989 | [2] 0.997 | [3] 1

CC(C)(C)c1cc(C(=O)NN)n[nH]1
inactive: S. cerevisiae deletion strains, locus YAL013W, strain DEP1, hits give low values 1.01 | S. cerevisiae deletion strains, locus YBR229C, strain ROT2, hits give low values 1.01 | [4] 0.973 | [1] 0.995 | S. cerevisiae deletion strains, locus YEL061C, strain CIN8, hits give low values 1.01 | S. cerevisiae deletion strains, locus YGR078C, strain PAC10, hits give low values 0.996 | S. cerevisiae deletion strains, locus YGR229C, strain SMI1, hits give low values 1 | [5] 1.06 | S. cerevisiae deletion strains, locus YHR087W, strain rtc3, hits give low values 1 | S. cerevisiae deletion strains, locus YJL187C, strain SWE1, hits give low values 0.988 | S. cerevisiae deletion strains, locus YJR043C, strain POL32, hits give low values 0.997 | S. cerevisiae deletion strains, locus YJR075W, strain HOC1, hits give low values 0.979 | S. cerevisiae deletion strains, locus YLR039C, strain RIC1, hits give low values 1.08 | S. cerevisiae deletion strains, locus YLR058C, strain SHM2 (second series), hits give low values 0.995 | S. cerevisiae deletion strains, locus YLR085C, strain ARP6, hits give low values 1.15 | S. cerevisiae deletion strains, locus YLR262C, strain YPT6, hits give low values 1.04 | S. cerevisiae deletion strains, locus YML094W, strain GIM5, hits give low values 1.04 | S. cerevisiae deletion strains, locus YMR219W, strain ESC1, hits give low values 1 | S. cerevisiae deletion strains, locus YMR263W, strain SAP30, hits give low values 0.984 | S. cerevisiae deletion strains, locus YMR307W, strain GAS1, hits give low values 1 | S. cerevisiae deletion strains, locus YNL153C, strain GIM3, hits give low values 0.991 | S. cerevisiae deletion strains, locus YNL298W, strain CLA4 (second series), hits give low values 1.01 | S. cerevisiae deletion strains, locus YNL322C, strain KRE1, hits give low values 0.997 | S. cerevisiae deletion strains, locus YNR030W, strain Alg12, hits give low values 1 | S. cerevisiae deletion strains, locus YOL006C, strain TOP1, hits give low values 1.09 | [2] 1.04 | [3] 0.953 | S. cerevisiae deletion strains, locus YPR135W, strain CTF4, hits give low values 1.21 | S. cerevisiae strains, strain wild type, hits give low values 1.01

CC(C)(C)c1ccc(-c2cc(NC(=O)c3ccc(Cl)cc3)n[nH]2)cc1
inactive: S. cerevisiae deletion strains, locus YAR019C, strain CDC15, hits give low values 0.986 | S. cerevisiae deletion strains, locus YBL105C, strain PKC1, hits give low values 1.02 | S. cerevisiae deletion strains, locus YBR135W, strain CKS1, hits give low values 1.02 | S. cerevisiae deletion strains, locus YBR136W, strain MEC1, hits give low values 1.01 | S. cerevisiae deletion strains, locus YBR160W, strain CDC28, hits give low values 0.99 | S. cerevisiae deletion strains, locus YDL017W, strain CDC7, hits give low values 1 | S. cerevisiae deletion strains, locus YDL028C, strain MPS1, hits give low values 1.03 | [4] 1.01 | S. cerevisiae deletion strains, locus YDL108W, strain KIN28, hits give low values 1.01 | S. cerevisiae deletion strains, locus YDL132W, strain cdc53, hits give low values 1.03 | S. cerevisiae deletion strains, locus YDL214C, strain PRR2, hits give low values 1.04 | S. cerevisiae deletion strains, locus YDR052C, strain DBF4, hits give low values 0.995 | S. cerevisiae deletion strains, locus YDR054C, strain cdc34, hits give low values 1.01 | S. cerevisiae deletion strains, locus YDR226W, strain ADK1, hits give low values 1.01 | S. cerevisiae deletion strains, locus YDR477W, strain SNF1, hits give low values 1.02 | S. cerevisiae deletion strains, locus YER123W, strain YCK3, hits give low values 1.01 | S. cerevisiae deletion strains, locus YER133W, strain GLC7, hits give low values 1.02 | S. cerevisiae deletion strains, locus YFL009W, strain cdc4, hits give low values 1.02 | S. cerevisiae deletion strains, locus YFL029C, strain CAK1, hits give low values 1.01 | S. cerevisiae deletion strains, locus YFR003C, strain YPI1, hits give low values 1.01 | S. cerevisiae deletion strains, locus YFR019W, strain FAB1, hits give low values 1.01 | S. cerevisiae deletion strains, locus YFR028C, strain CDC14, hits give low values 1.01 | S. cerevisiae deletion strains, locus YGR040W, strain KSS1, hits give low values 1.03 | S. cerevisiae deletion strains, locus YGR052W, strain FMP48, hits give low values 0.995 | S. cerevisiae deletion strains, locus YGR092W, strain DBF2, hits give low values 0.933 | [5] 1.08 | S. cerevisiae deletion strains, locus YHR079C, strain IRE1, hits give low values 1.1 | S. cerevisiae deletion strains, locus YHR082C, strain KSP1, hits give low values 1.1 | S. cerevisiae deletion strains, locus YHR205W, strain SCH9, hits give low values 0.96 | S. cerevisiae deletion strains, locus YIL147C, strain SLN1, hits give low values 1.04 | S. cerevisiae deletion strains, locus YJL095W, strain BCK1, hits give low values 0.999 | S. cerevisiae deletion strains, locus YJL128C, strain PBS2, hits give low values 0.978 | S. cerevisiae deletion strains, locus YJL157C, strain FAR1, hits give low values 1.01 | S. cerevisiae deletion strains, locus YJR016C, strain ILV3, hits give low values 1.03 | S. cerevisiae deletion strains, locus YJR066W, strain TOR1 (second series), hits give low values 0.983 | S. cerevisiae deletion strains, locus YJR066W, strain TOR1, hits give low values 1.05 | S. cerevisiae deletion strains, locus YKL048C, strain ELM1, hits give low values 1.03 | S. cerevisiae deletion strains, locus YKL067W, strain YNK1, hits give low values 1.02 | S. cerevisiae deletion strains, locus YKL101W, strain HSL1, hits give low values 1.05 | S. cerevisiae deletion strains, locus YKL193C, strain SDS22, hits give low values 1.03 | S. cerevisiae deletion strains, locus YKL203C, strain TOR2, hits give low values 1.09 | S. cerevisiae deletion strains, locus YLR113W, strain HOG1, hits give low values 1.03 | S. cerevisiae deletion strains, locus YLR133W, strain CKI1, hits give low values 1.02 | S. cerevisiae deletion strains, locus YLR403W, strain SFP1, hits give low values 0.971 | S. cerevisiae deletion strains, locus YML070W, strain DAK1, hits give low values 1.04 | S. cerevisiae deletion strains, locus YMR001C, strain CDC5, hits give low values 1 | S. cerevisiae deletion strains, locus YMR205C, strain PFK2 (second series), hits give low values 0.99 | S. cerevisiae deletion strains, locus YMR277W, strain FCP1, hits give low values 1.02 | S. cerevisiae deletion strains, locus YNL006W, strain LST8, hits give low values 0.999 | S. cerevisiae deletion strains, locus YNL020C, strain ARK1, hits give low values 1.03 | S. cerevisiae deletion strains, locus YNL161W, strain CBK1, hits give low values 1.02 | S. cerevisiae deletion strains, locus YNL183C, strain NPR1, hits give low values 1.04 | S. cerevisiae deletion strains, locus YNL207W, strain RIO2, hits give low values 1.01 | S. cerevisiae deletion strains, locus YNL222W, strain SSU72, hits give low values 0.992 | S. cerevisiae deletion strains, locus YNL307C, strain MCK1 (second series), hits give low values 1 | S. cerevisiae deletion strains, locus YOL078W, strain AVO1, hits give low values 1.01 | S. cerevisiae deletion strains, locus YOL136C, strain PFK27, hits give low values 1.03 | S. cerevisiae deletion strains, locus YOR061W, strain CKA2, hits give low values 0.993 | S. cerevisiae deletion strains, locus YOR119C, strain RIO1, hits give low values 1.1 | S. cerevisiae deletion strains, locus YOR231W, strain MKK1, hits give low values 1.02 | S. cerevisiae deletion strains, locus YOR329C, strain SCD5, hits give low values 1.04 | S. cerevisiae deletion strains, locus YPL031C, strain PHO85, hits give low values 1.02 | S. cerevisiae deletion strains, locus YPL153C, strain RAD53, hits give low values 1.01 | S. cerevisiae deletion strains, locus YPL204W, strain HRR25, hits give low values 1.01 | S. cerevisiae deletion strains, locus YPL209C, strain IPL1, hits give low values 1.01 | S. cerevisiae deletion strains, locus YPR025C, strain CCL1, hits give low values 1 | S. cerevisiae deletion strains, locus YPR106W, strain ISR1, hits give low values 1.01 | S. cerevisiae deletion strains, locus YPR111W, strain DBF20, hits give low values 1 | S. cerevisiae deletion strains, strain NNK1, hits give low values 1.01 | S. cerevisiae deletion strains, strain TSCII, hits give low values 1.03
active: S. cerevisiae deletion strains, locus YPL256C, strain CLN2, hits give low values 1.21 [resistant]
